Jurkat NFkB inh: inhibitors of the PMA/ionomycin-induced NF-kB reporter in Jurkat cells | PMA/ionomycin-induced NF-kB luciferase reporter, luminescence | inhibition, % at 4 µM | actives 0.53% (n = 330,000) | AID 435003; in the data active means inhibition above about 50%
Gli-Sufu antag: blocks Gli-Sufu signaling in a luciferase reporter; Sufu-KO-LIGHT fibroblasts, Gli luciferase reporter luminescence; inhibition, % at 5 µM; actives 0.74% (n = 340,000);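 active means inhibition above about 55%, limit read from the data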;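 further: 0% = DMSO-treated cells and 100% = wells with medium but no cells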
Shn3 inh set2: reduces Shn3 3'UTR luciferase signal in osteoblasts. Clone20 osteoblast Shn3 3'UTR firefly luciferase, 24 h. inhibition, % at 12.5 µM. actives 0.52% (n = 360,000);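 active means mean inhibition of at least 75% with every replicate also reaching 75%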;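 further: 0% = median of neutral control wells and 100% = pilot-screen positive control compound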
697 NFkB inh: lowers PMA/ionomycin-induced NF-kB signal in 697 B cells | 697 B-cell NF-kB luciferase reporter, 16 h | inhibition, % at 4 µM | actives 0.33% (n = 330,000) | AID 435022; in the data active means inhibition above about 35%
Mdm2-MdmX inh: human Mdm2/MdmX binding inhibition. SaOS-2 split-luciferase Mdm2/MdmX complementation, luminescence. inhibition, % at 8 µM. actives 3% (n = 330,000);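 active means inhibition of at least 50% at 8 µM in the primary screen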
Target sequence (O15151 whole entry, looked up): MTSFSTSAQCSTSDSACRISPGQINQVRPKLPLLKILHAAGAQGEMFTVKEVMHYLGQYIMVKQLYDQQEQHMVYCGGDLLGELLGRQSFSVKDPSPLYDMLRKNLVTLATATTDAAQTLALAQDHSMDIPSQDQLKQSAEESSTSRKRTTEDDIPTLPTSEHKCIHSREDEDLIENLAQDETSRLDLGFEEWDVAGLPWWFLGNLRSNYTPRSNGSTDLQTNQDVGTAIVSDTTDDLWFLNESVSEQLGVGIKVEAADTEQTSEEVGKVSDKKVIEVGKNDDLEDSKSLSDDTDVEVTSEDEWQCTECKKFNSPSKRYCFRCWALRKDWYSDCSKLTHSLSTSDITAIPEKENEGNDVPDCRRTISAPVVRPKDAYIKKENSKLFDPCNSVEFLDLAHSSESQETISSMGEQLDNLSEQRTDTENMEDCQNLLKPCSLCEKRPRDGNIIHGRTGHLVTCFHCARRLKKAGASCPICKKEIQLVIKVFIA
Target sequence (Q00987 whole entry, looked up): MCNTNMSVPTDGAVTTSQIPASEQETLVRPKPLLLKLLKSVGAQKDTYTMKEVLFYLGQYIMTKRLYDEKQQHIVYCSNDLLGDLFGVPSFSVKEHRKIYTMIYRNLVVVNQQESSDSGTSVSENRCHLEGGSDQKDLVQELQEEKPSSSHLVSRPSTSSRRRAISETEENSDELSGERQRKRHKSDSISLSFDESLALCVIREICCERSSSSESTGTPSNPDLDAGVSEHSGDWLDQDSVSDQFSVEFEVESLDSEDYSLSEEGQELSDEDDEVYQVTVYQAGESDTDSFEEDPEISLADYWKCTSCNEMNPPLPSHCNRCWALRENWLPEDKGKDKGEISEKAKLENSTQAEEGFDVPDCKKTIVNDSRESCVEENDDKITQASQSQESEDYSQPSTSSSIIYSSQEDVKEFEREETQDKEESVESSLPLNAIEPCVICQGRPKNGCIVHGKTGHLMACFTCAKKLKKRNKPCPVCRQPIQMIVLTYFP
Jurkat NFkB conf: lowers PMA/ionomycin-induced NF-kB signal in Jurkat cells; actives 27% (n = 2,700); shares compounds with Jurkat NFkB inh; Jurkat NF-kB luciferase, 16 h; inhibition, % at 4 µM;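 active means inhibition reaching about 45% at 4 µM in either replicate, limit read from the data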;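 further: plate controls were PMA/ionomycin stimulated DMSO wells for no effect and unstimulated DMSO wells for full effect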
Numbers without * were called inactive; . = not tested or not shown. Rows were chosen to be rich in hits. Some 3.8% of all compounds tested hit in one or more screens of this group.

SMILES	Jurkat NFkB inh	Gli-Sufu antag	Shn3 inh set2	697 NFkB inh	Mdm2-MdmX inh	Jurkat NFkB conf
Cc1cc(S(=O)(=O)Nc2ncnc3sccc23)ccc1F	.	.	-16.5	.	.	.
Oc1cccc(/C=N/N=C/c2cccc(O)c2O)c1O	80.6*	15.5	-61.5	-191.1	13.4	-20.9
COc1cc(C2=NOC(C(=O)NCc3cccs3)C2)cc(OC)c1OC (centres undefined)	50.3*	2.7	15.3	-66.7	42.8	36.1
CS(=O)(=O)c1ccc(Sc2nc3ccccc3s2)c([N+](=O)[O-])c1	93.7*	9.4	95.4*	-24.4	22.5	58.4*
c1ccc(CN2C3=NCCN3c3ccccc32)cc1	-0.3	5.3	-29.6	-11.4	22.7	.
C[C@]12CC[C@@H]3c4ccc(O)cc4[C@@H](O)C[C@H]3[C@@H]1CC[C@@H]2O	2.2	.	0.8	-8.6	-14.2	.
O=C(O)COc1ccccc1C(Nc1ccccn1)c1cc(Cl)c2cccnc2c1O (centres undefined)	2.2	-1.7	-6.5	2.0	6.1	.
Cc1ccc(C(=O)CCNc2ccc(F)c(Cl)c2)o1	72.7*	42.9	-12.3	-26.5	11.4	-0.8
O=[N+]([O-])c1ccc(-[n+]2nc(-c3ccccc3)nn2-c2ccccc2)cc1	16.3	38.2	22.2	12.5	25.3	.
Cc1c(C(=O)c2ccc([N+](=O)[O-])cc2)c(=O)n(C)c(=O)n1C	-0.3	-10.2	12.4	24.0	16.6	.
Cc1cc(C)c(C#N)c(SCC2COc3ccccc3O2)n1 (centres undefined)	-7.3	-4.8	7.7	1.3	27.5	.
COc1cccc(Oc2cnc(N)nc2-c2ccc(OC)cc2O)c1	50.3*	-4.7	-9.3	-47.8	40.3	15.4
Cc1ccc(CNc2ccc3c(c2)nc(C)n3C)cc1	-156.0	-47.9	-45.0	-200.9	-68.5	-59.2
O=C(Cc1csc(Nc2nc(=S)[nH]c3ccccc23)n1)N1CCN(c2cccc(Cl)c2)CC1	7.1	9.3	10.1	-1.7	35.0	.
O=C(O)c1ccc2c(c1)S(=O)(=O)c1cc(N3CCN(c4ncccn4)CC3)ccc1C2=O	.	.	-38.9	.	.	.
Cc1ccc(S(=O)(=O)CCC(=O)OC2CC(C)OC2=O)cc1 (centres undefined)	-213.7	-5.3	0.7	16.6	4.2	12.7
COc1cc(/C=C2\SC(=Nc3ccccc3)N(CCc3c[nH]c4ccccc34)C2=O)ccc1OC(C)C(=O)O (centres undefined)	-9.0	6.1	-23.8	-8.1	20.8	.
COc1cc(C2=NOC(C(=O)NCc3cccnc3)C2)cc(OC)c1OC (centres undefined)	-3.7	21.3	1.7	-7.1	-3.9	.
Cc1cccc(NCc2ccc(Br)cc2)n1	-22.2	-6.3	-84.0	-5.1	12.9	.
COc1ccc(NC(=O)C(=O)NCC(c2ccco2)N2CCc3ccccc32)cc1 (centres undefined)	64.1*	17.5	26.5	-66.2	18.5	12.4
CN(C)C(CNC(=O)c1cc(S(=O)(=O)N(C)c2ccc(F)cc2)ccc1Cl)c1cccs1 (centres undefined)	.	22.1	28.4	.	.	.
Cc1cccc(NC(=O)CCC2CCN(C(=O)c3ccc(C)s3)CC2)c1	2.0	14.2	14.1	10.1	16.5	.
O=c1[nH]c(=O)n(Cc2ccccc2)c2c1C(C(F)(F)F)(C(F)(F)F)N=C(c1ccco1)N2	-0.2	16.1	5.6	-2.7	-1.1	.
CCCc1cc(-c2ccc3c(c2)COc2c4ccccc4nn2-3)on1	-200.9	-53.9	-36.0	-238.1	-111.3	-93.7
Cc1ccc2cc(CN(CC3CCCO3)S(=O)(=O)c3c(C)ccc4nsnc34)c(=O)[nH]c2c1 (centres undefined)	7.8	2.2	11.8	7.3	18.7	.
SMILES	Jurkat NFkB inh	Gli-Sufu antag	Shn3 inh set2	697 NFkB inh	Mdm2-MdmX inh	Jurkat NFkB conf
S=C(c1ccc(-c2cccc(Cl)c2)o1)N1CCCCC1	-165.9	-113.0	-86.3	-178.0	-311.3	-90.2
CCc1ccc(C2=NN(S(C)(=O)=O)C(c3cccs3)C2)cc1 (centres undefined)	-182.3	-122.7	-17.1	-230.9	-175.9	-65.5
CC1(C(=O)Nc2cccc(OC(F)(F)F)c2)Cc2c(-c3ccc(C(N)=O)cc3)ccnc2O1 (centres undefined)	.	.	34.0	.	.	.
O=C(Nc1ccccc1)OCC1COC(c2ccccc2)(c2ccccc2)O1 (centres undefined)	.	3.2	30.1	.	.	.
COc1ccc(OCc2cc(/C=N\NC(=O)c3ccccc3)ccc2OC)cc1	54.2*	-1.8	-14.4	-25.0	49.9	18.4
COC(C[C@H]1O[C@H]1[C@H](O)[C@H](C)OCc1ccccc1)OC	18.5	-8.7	4.0	3.3	-4.1	.
O=c1[nH]nnc2c1ncn2C1OC(CO)C(O)C1O (centres undefined)	.	.	53.7	.	.	.
COc1ccc(OC)c(Nc2cc(C)nc3ccccc23)c1	66.8*	13.9	30.2	-37.4	38.9	9.6
OC(COc1ccccc1)CN1CCCCC1 (centres undefined)	.	7.6	-3.6	.	.	.
CCC(=O)Nc1nnc(S(=O)(=O)N2CCCCCC2)s1	-8.0	-2.5	1.2	-2.5	14.5	.
CN(C)CCCN(C(=O)c1ccc(S(=O)(=O)N2CCc3ccccc3C2)cc1)c1nc2c(F)cccc2s1	-4.9	4.9	3.0	-4.0	9.9	.
O=C(NC1CC1)C1CCN(C2CCN(C(=O)/C=C/c3ccc(F)cc3)CC2)CC1	3.6	0.8	-14.4	-1.5	6.3	.
CCCN1C(=O)c2ccc(C(=O)Nc3ccccc3C(=O)O)cc2C1=O	-5.2	-10.0	-25.6	-13.9	-14.6	.
COc1ccccc1C(=O)N1CCN(c2cccc(C(F)(F)F)c2)CC1	65.7*	7.2	15.5	-49.1	41.3	29.2
O=C(Nc1cccc(C(F)(F)F)c1)c1sc(Cl)nc1C(F)(F)F	97.5*	13.7	84.0	-207.4	11.2	70.8*
O=C(N/N=C/c1ccc(Cl)cc1)c1cc(-c2cccnc2)nc2ccccc12	65.6*	-18.3	-19.1	-41.8	39.2	14.8
Cc1ccc2oc(=O)c3cc(C(=O)NCCN4CCN(C)CC4)sc3c2c1	-14.8	3.8	8.2	-10.4	-8.0	.
CC1CCc2sc3ncnc(N4CCN(CCO)CC4)c3c2C1 (centres undefined)	6.9	21.9	-90.2	9.5	9.3	.
CC(=O)Oc1ccc2oc(/C=C/N(C)C)c([N+](=O)[O-])c2c1	8.1	-22.9	-26.5	-0.1	2.0	.
COc1cc(OC)cc(C(=O)N/N=C/c2ccc(OC)c(COc3ccc(F)cc3)c2)c1	52.0*	25.7	5.7	-41.4	30.2	24.2
Cn1cc(CN(CCCN2CCOCC2)C(=S)Nc2cccc(Cl)c2)c2ccccc21	8.9	18.7	28.6	-2.3	24.7	.
COc1ccc(-c2nc(N)ncc2Oc2ccccc2Br)c(O)c1	33.6	-0.6	-2.0	11.4	49.4	.
CC1CCCN(CCCNC(=O)c2ccc3c(c2)N(Cc2cccc(Cl)c2)C(=O)c2ccccc2S3=O)C1 (centres undefined)	.	.	-11.4	.	.	.
O=S(=O)(Nc1ccc(-c2csc(-c3ccccc3)n2)cc1)c1ccc(F)cc1	-11.0	-17.6	16.0	9.9	35.3	.
COc1ccc(CNC(=O)c2ccc(CNc3c(NC4CCCCC4)c(=O)c3=O)cc2)cc1	-9.4	-0.1	-11.7	-0.8	-9.8	.
